According to the supplement of paper PMC8728848:
The full list was thinned out, with the strongest signals kept by preference.

Columns and labels:
Experiment in all cases: glycan array binding signal (z-score within array); higher = stronger binding
Conditions in all cases: glycan notation: IUPAC condensed, linker removed; mutation: N288D, K313I
[1] = biological target: Fuc(a1-2)Gal(b1-3)GlcNAc(b1-3)[Fuc(a1-2)Gal(b1-3)GlcNAc(b1-6)]GalNAc
Outline: (§1)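 Negative Z-scores can be read as non-binding. The Z-score is calculated within each array and then averaged across arrays of one protein sequence at different concentrations or buffers and across linkers. Arrays, 3228 in all, were curated from the Consortium for Functional Glycomics database and kept only where the protein sequence was available.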

[2] = biological target: Fuc(a1-2)Gal(b1-3)GlcNAc(b1-3)[Gal(b1-4)GlcNAc(b1-6)]Gal(b1-4)Glc
Outline: as §1

[3] = biological target: Fuc(a1-2)Gal(b1-4)Fuc(a1-3)]GlcNAc(b1-2)Man(a1-3)[Fuc(a1-2)Gal(b1-4)[Fuc(a1-3)]GlcNAc(b1-2)Man(a1-6)]Man(b1-4)GlcNAc(b1-4)GlcNAc
Outline: as §1

[4] = biological target: Fuc(a1-2)Gal(b1-4)GlcNAc(b1-2)Man(a1-3)[Fuc(a1-2)Gal(b1-4)GlcNAc(b1-2)Man(a1-6)]Man(b1-4)GlcNAc(b1-4)GlcNAc
Outline: as §1

[5] = biological target: Fuc(a1-2)Gal6S(b1-3)GlcNAc
Outline: as §1

[6] = biological target: Fuc(a1-2)[GalNAc(a1-3)]Gal(b1-3)GlcNAc(b1-6)GalNAc
Outline: as §1

[7] = biological target: Fuc(a1-2)[GalNAc(a1-3)]Gal(b1-4)GlcNAc
Outline: as §1

[8] = biological target: Fuc(a1-2)[GalNAc(a1-3)]Gal(b1-4)GlcNAc(b1-3)GalNAc
Outline: as §1

[9] = biological target: Fuc(a1-2)[GalNAc(a1-3)]Gal(b1-4)[Fuc(a1-3)]GlcNAc(b1-3)GalNAc
Outline: as §1

[10] = biological target: Fuc(a1-2)[GalNAc(a1-4)]Gal(b1-4)GlcNAc
Outline: as §1

[11] = biological target: Fuc(a1-3)[Gal3S(b1-4)]GlcNAc
Outline: as §1

[12] = biological target: Gal(a1-3)Gal(b1-3)GlcNAc(b1-6)GalNAc
Outline: as §1

[13] = biological target: Gal(a1-3)Gal(b1-3)[Fuc(a1-4)]GlcNAc(b1-2)Man(a1-3)[Gal(a1-3)Gal(b1-3)[Fuc(a1-4)]GlcNAc(b1-2)Man(a1-6)]Man(b1-4)GlcNAc(b1-4)GlcNAc
Outline: as §1

[14] = biological target: Gal(b1-3)GalNAc(a1-3)[Fuc(a1-2)]Gal(b1-4)Glc
Outline: as §1

[15] = biological target: Gal(b1-3)GlcNAc(b1-3)Gal(b1-4)GlcNAc(b1-2)[Gal(b1-3)GlcNAc(b1-3)Gal(b1-4)GlcNAc(b1-6)]Man(a1-6)[Gal(b1-3)GlcNAc(b1-3)Gal(b1-4)GlcNAc(b1-2)Man(a1-3)]Man(b1-4)GlcNAc(b1-4)[Fuc(a1-6)]GlcNAc
Outline: as §1

[16] = biological target: Gal(b1-3)GlcNAc(b1-3)Gal(b1-4)GlcNAc(b1-3)Gal(b1-4)GlcNAc(b1-2)[Gal(b1-3)GlcNAc(b1-3)Gal(b1-4)GlcNAc(b1-3)Gal(b1-4)GlcNAc(b1-6)]Man(a1-6)[Gal(b1-3)GlcNAc(b1-3)Gal(b1-4)GlcNAc(b1-3)Gal(b1-4)GlcNAc(b1-2)Man(a1-3)]Man(b1-4)GlcNAc(b1-4)[Fuc(a1-6)]GlcNAc
Outline: as §1

[17] = biological target: Gal(b1-3)[Neu5Ac(a2-6)]GalNAc
Outline: as §1

[18] = biological target: Gal(b1-4)GlcNAc(b1-2)Man(a1-3)[GlcNAc(b1-4)][Gal(b1-4)GlcNAc(b1-2)Man(a1-6)]Man(b1-4)GlcNAc(b1-4)GlcNAc
Outline: as §1

[19] = biological target: Gal(b1-4)GlcNAc(b1-2)[Gal(b1-4)GlcNAc(b1-4)]Man(a1-3)[Gal(b1-4)GlcNAc(b1-2)[Gal(b1-4)GlcNAc(b1-6)]Man(a1-6)]Man(b1-4)GlcNAc(b1-4)GlcNAc
Outline: as §1

[20] = biological target: Gal3S(b1-4)[Fuc(a1-3)]GlcNAc6S
Outline: as §1

Gal3S4S(b1-4)GlcNAc = biological target: Gal3S4S(b1-4)GlcNAc
Outline: as §1

Gal3S6S(b1-4)GlcNAc = biological target: Gal3S6S(b1-4)GlcNAc
Outline: as §1

GalNAc(b1-3)Gal = biological target: GalNAc(b1-3)Gal
Outline: as §1

[21] = biological target: GalNAc(b1-4)GlcNAc(b1-2)Man(a1-3)[GalNAc(b1-4)GlcNAc(b1-2)Man(a1-6)]Man(b1-4)GlcNAc(b1-4)GlcNAc
Outline: as §1

GalNAc(b1-6)GalNAc = biological target: GalNAc(b1-6)GalNAc
Outline: as §1

[22] = biological target: GalNAc3S(b1-4)[Fuc(a1-3)]GlcNAc
Outline: as §1

[23] = biological target: GlcNAc(a1-4)Gal(b1-4)GlcNAc(b1-3)Gal(b1-4)Glc
Outline: as §1

[24] = biological target: GlcNAc(a1-6)Gal(b1-4)GlcNAc
Outline: as §1

B1: Langerin (Homo sapiens), Q9UJ71 (protein)
chain: STLNAQIPELKSDLEKASALNTKIRALQGSLENMSKLLKRQNDILQVVSQGWKYFKGNFYYFSLIPKTWYSAEQFCVSRNSHLTSVTSESEQEFLYKTAGGLIYWIGLTKAGMEGDWSWVDDTPFNKVQSARFWIPGEPNDAGNNEHCGNIKAPSLQAWNDAPCDITFLFICKRPYVPSEP
[1]
  glycan array binding signal (z-score): 0.215
[2]
  glycan array binding signal (z-score): -0.246
[3]
  glycan array binding signal (z-score): -0.237
[4]
  glycan array binding signal (z-score): -0.023
[5]
  glycan array binding signal (z-score): -0.321
[6]
  glycan array binding signal (z-score): 0.089
[7]
  glycan array binding signal (z-score): -0.27
[8]
  glycan array binding signal (z-score): -0.041
[9]
  glycan array binding signal (z-score): 1.92
[10]
  glycan array binding signal (z-score): -0.285
[11]
  glycan array binding signal (z-score): 0.041
[12]
  glycan array binding signal (z-score): 10.4
[13]
  glycan array binding signal (z-score): -0.042
[14]
  glycan array binding signal (z-score): -0.171
[15]
  glycan array binding signal (z-score): 5.7
[16]
  glycan array binding signal (z-score): 7.74
[17]
  glycan array binding signal (z-score): -0.085
[18]
  glycan array binding signal (z-score): -0.237
[19]
  glycan array binding signal (z-score): -0.351
[20]
  glycan array binding signal (z-score): -0.1
Gal3S4S(b1-4)GlcNAc
  glycan array binding signal (z-score): -0.333
Gal3S6S(b1-4)GlcNAc
  glycan array binding signal (z-score): -0.209
GalNAc(b1-3)Gal
  glycan array binding signal (z-score): -0.289
[21]
  glycan array binding signal (z-score): -0.176
GalNAc(b1-6)GalNAc
  glycan array binding signal (z-score): -0.255
[22]
  glycan array binding signal (z-score): 0.095
[23]
  glycan array binding signal (z-score): -0.192
[24]
  glycan array binding signal (z-score): -0.229
